# Experimental data: PubChem BioAssay (NCATS)
# Values joined by “and” are separate entries in the source; they are usually repeats but may differ in a detail not shown here. Equal values may be shown once. Records with an inconclusive call do not appear. A call without a number means that no potency is given here. Some structures have more than one record in an assay (separate samples or runs), and their calls can disagree. Active and inactive are the calls of the source. Unless noted, the call rests on the fitted dose curve; in most records, active means well fitted curve in the direction sought with a large enough effect; inconclusive means small, poorly fitted or top-dose-only effect, or another doubt; inactive means no such curve, though single readings can be large; an effect the other way counts as inactive or inconclusive.
# Experiments:
# [1] = molecular target: Catechol O-methyltransferase (Homo sapiens) (UniProt P21964); assay: Confirmatory Screen for Target Class Profiling of Small Molecule Inhibitors of Methyltransferases (AID 1745852; calls by dose curve; further: potency means the concentration at half of the fitted maximal effect); conditions: MTase-Glo luminescence, SAH detection, recombinant enzyme; measured here: COMT max response; stronger effect = lower value
# [2] = molecular target: Guanidinoacetate N-methyltransferase (Homo sapiens) (UniProt Q14353); assay: as above; conditions: MTase-Glo luminescence, SAH detection, recombinant enzyme; activity change, negative = inhibition: at 57.3 µM (top of the series) unless noted; series mostly up to 57.3 µM
# [3] = molecular target: Nicotinamide N-methyltransferase (Homo sapiens) (UniProt P40261); assay: as above; conditions: MTase-Glo luminescence, SAH detection, recombinant enzyme; measured here: NNMT max response; stronger effect = lower value
# [4] = molecular target: Phenylethanolamine N-methyltransferase (Homo sapiens) (UniProt P11086); assay: as above; conditions: MTase-Glo luminescence, SAH detection, recombinant enzyme; measured here: PNMT max response; stronger effect = lower value
# [5] = molecular target: Glutathione peroxidase 1 (Homo sapiens) (UniProt P07203); assay: Primary qHTS Assay for Inhibitors of Recombinant Selenoprotein Glutathione Peroxidase 1 (GPX1) (AID 1845191); conditions: recombinant GPX1, GR-coupled NADPH fluorescence, 15 min; series mostly up to 48.8 µM; further: nearly all actives have a fitted effect of over 65% in size
# Summary of the method: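 NADPH consumption tracked by fluorescence at 340/450 nm between t=0 and t=15 min, room temperature. Final mix: 10 nM GPX1, 100 nM glutathione reductase, 1 mM GSH, 0.5 mM NADPH, 0.5 mM cumene hydroperoxide, 0.01% BSA; 30 min compound–enzyme preincubation.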
# [6] = molecular target: Phospholipid hydroperoxide glutathione peroxidase GPX4 (Homo sapiens) (UniProt P36969); assay: Primary qHTS Assay for Inhibitors of Recombinant Selenoprotein Glutathione Peroxidase 4 (GPX4) (AID 1845192); conditions: recombinant GPX4, GR-coupled NADPH fluorescence, 15 min; series mostly up to 50 µM; further: nearly all actives have a fitted effect of over 65% in size; further: potency means the concentration at half of the fitted maximal effect
# Summary of the method: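 NADPH consumption followed by fluorescence at 340/450 nm, t=0 and after 15 min at room temperature. Reaction started with cumene hydroperoxide (0.5 mM final) after 30 min compound–GPX4 preincubation; final 200 nM GPX4, 100 nM GR, 1 mM GSH, 0.5 mM NADPH.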
# [7] = molecular target: Luciferin 4-monooxygenase (Photinus pyralis) (UniProt P08659); assay: Primary firefly luciferase (FLuc) qHTS assay for identification of artifact compounds. (AID 1845220); conditions: purified firefly luciferase, luminescence, 5 min; series mostly up to 54.1 µM; further: nearly all actives have a fitted effect of over 60% in size; further: potency means the concentration at half of the fitted maximal effect
# Summary of the method: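 FLuc 10 nM; luciferin 10 uM; ATP 10 uM; Tris-acetate pH 7.6, Mg-acetate 10 mM; 15 min RT preincubation; 5 min reaction; luminescence.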
# [8] = test system: Nanoluciferase (engineered Oplophorus gracilirostris luciferase); assay: Primary Nanoluciferase (NLuc) qHTS assay for identification of artifact compounds. (AID 1845222); conditions: NLuc-conditioned medium, Nano-Glo luminescence, 5 min; series mostly up to 54.1 µM;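 further: NLuc secreted into diluted conditioned medium of S16 cells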
# Summary of the method: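 NLuc from S16 cell medium (1:55) plus test compounds, 15 min, room temperature. Luminescence after Nano-Glo (1:100) addition, 5 min.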
# [9] = Primary redox qHTS assay for identification of artifact compounds. (AID 1845223); conditions: Amplex Red/HRP redox cycling with DTT, fluorescence; series mostly up to 53.8 µM
# Summary of the method: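 Redox-cycling detection via DTT (250 uM final) oxidation coupled to Amplex Red (25 uM)/HRP (250 mU/mL) in HBSS. 15 min preincubation plus 30 min after DTT, room temperature. Ex/Em 525/598 nm; 4-parameter Hill fit against DMSO and 10 uM DA3003.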
# [10] = Primary fluorescence-based thiol-reactive (MSTI) qHTS assay for identification of artifact compounds. (AID 1845221); conditions: MSTI thiol-reactivity probe, 1 h; series mostly up to 53.8 µM; further: nearly all actives have a fitted effect of over 65% in size; further: potency means the concentration at half of the fitted maximal effect
# Summary of the method: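 Curve-fitted percent inhibition (4-parameter Hill) derived from fluorescence, Ex 525/Em 598 nm, scaled with Acetyl-MSTI and MSTI; 1 h incubation at room temperature.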
# [11] = NCATS anti-infectives library activity on HEK293 viability as a counter-qHTS vs the C. elegans viability qHTS (AID 1745854); conditions: HEK293 viability counter-screen; series mostly up to 41.8 µM;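 further: HEK293 cells exposed to compounds for 24 hr before the viability read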
# Summary of the method: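 Counter-screen for cytotoxicity: HEK293, 24 hr, 37C, compounds up to 41.7 uM final (a dilution series, 1:5). Readout CellTiter-Glo luminescence, 10 min RT. Digitonin control, 83.3 uM final.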
# Nicotinamide N-methyltransferase (Homo sapiens), sequence (P40261 whole entry, looked up): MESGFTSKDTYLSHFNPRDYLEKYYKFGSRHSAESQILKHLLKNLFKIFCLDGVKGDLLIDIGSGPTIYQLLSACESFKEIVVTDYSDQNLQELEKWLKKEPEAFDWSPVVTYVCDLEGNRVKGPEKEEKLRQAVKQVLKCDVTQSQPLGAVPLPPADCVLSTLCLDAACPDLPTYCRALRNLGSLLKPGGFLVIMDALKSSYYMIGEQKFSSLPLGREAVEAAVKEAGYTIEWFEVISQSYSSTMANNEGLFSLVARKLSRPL
# Glutathione peroxidase 1 (Homo sapiens), sequence (P07203 whole entry, looked up): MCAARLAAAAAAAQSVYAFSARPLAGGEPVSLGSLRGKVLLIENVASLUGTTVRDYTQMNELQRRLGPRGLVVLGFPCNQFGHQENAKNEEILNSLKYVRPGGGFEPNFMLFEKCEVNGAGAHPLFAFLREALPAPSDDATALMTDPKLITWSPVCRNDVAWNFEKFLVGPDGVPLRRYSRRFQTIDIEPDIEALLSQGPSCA
# Catechol O-methyltransferase (Homo sapiens), sequence (P21964 whole entry, looked up): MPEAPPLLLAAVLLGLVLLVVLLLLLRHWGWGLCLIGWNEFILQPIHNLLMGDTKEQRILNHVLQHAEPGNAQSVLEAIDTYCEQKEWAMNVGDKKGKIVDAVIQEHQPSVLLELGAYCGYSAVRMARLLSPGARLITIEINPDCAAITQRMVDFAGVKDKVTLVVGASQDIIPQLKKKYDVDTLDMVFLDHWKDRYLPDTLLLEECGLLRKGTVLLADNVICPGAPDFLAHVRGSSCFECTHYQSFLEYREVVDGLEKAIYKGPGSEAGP
# Phospholipid hydroperoxide glutathione peroxidase GPX4 (Homo sapiens), sequence (P36969 whole entry, looked up): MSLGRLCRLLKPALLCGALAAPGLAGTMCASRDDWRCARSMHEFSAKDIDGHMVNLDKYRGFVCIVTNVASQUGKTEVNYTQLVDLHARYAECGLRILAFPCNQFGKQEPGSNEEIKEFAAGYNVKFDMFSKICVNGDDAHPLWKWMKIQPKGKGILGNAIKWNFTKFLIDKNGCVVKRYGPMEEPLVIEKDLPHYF
# Phenylethanolamine N-methyltransferase (Homo sapiens), sequence (P11086 whole entry, looked up): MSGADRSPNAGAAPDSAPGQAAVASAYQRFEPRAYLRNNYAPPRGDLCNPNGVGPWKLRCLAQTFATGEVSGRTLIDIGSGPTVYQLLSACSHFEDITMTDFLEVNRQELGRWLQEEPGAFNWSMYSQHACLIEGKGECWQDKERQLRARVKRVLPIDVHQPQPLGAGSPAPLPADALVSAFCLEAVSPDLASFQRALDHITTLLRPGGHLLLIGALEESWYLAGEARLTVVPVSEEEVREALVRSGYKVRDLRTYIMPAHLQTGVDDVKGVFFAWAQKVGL
Compound,activity [1] [%],"activity change, negative = inhibition [2]",activity [3] [%],activity [4] [%],Potency [5],Potency [6],Potency [7],Potency [8],Potency [9],Potency [10],Potency [2],outcome [11]
CCn1c2ccccc2c2cc(Nc3ccnc(NCCCN4CCOCC4)n3)ccc21,-20,-7.76%,-66.6,-29.8,inactive,inactive,inactive,inactive,inactive,,,
C=C1C(=O)O[C@@H]2/C=C(\CO)CC/C=C(/C=O)C[C@@H](O)[C@@H]12,-63.7,-8.49%,-2.02,-2.71,inactive,inactive,inactive,inactive,inactive,,,
C=C1C(=O)OC2CC(C)C(CCC(C)O)=CCC12 (centres undefined),-95.7,-4.2%,-3.12,-3.4,inactive,inactive,6.75 µM (active),inactive,inactive,,,
Cc1[nH]c2ccccc2c1CCNCc1ccc(/C=C/C(=O)NO)cc1,16.3,-2.13%,-6,-2.09,inactive,inactive,inactive,inactive,inactive,,,
COc1cc2nc(N3CCN(C(=O)c4ccco4)C4CCCCC43)nc(N)c2cc1OC (centres undefined),-2.31,0%,-31.3,0.0711,inactive,22.7 µM (active),inactive,inactive,inactive,,,
CN(C)CCOC(C)(c1ccccc1)c1ccc(Cl)cc1 (centres undefined),-7.63,-4.69%,-25.2,-3.91,inactive,inactive,inactive,inactive,inactive,inactive,,
CC1(C)CC[C@]2(C(=O)O)CC[C@]3(C)C(=CCC4[C@@]5(C)C[C@@H](O)[C@H](O)C(CO)(CO)C5CC[C@]43C)C2[C@@H]1O (some centres undefined),-63.1,0% [at 29.8 µM],0,6.04,inactive,inactive,inactive,inactive,inactive,,,
COc1c(CCC(=O)O)cccc1O[C@@H]1O[C@H](CO)[C@@H](O)[C@H](O)[C@H]1O,-74.9,2.56%,0.561,-9.51,inactive,inactive,inactive,,inactive,13.1 µM (active),,
C/C=C(/C)C(=O)O[C@H]1C=C(CO)C(=O)[C@H](OC(=O)/C(C)=C/CO)[C@H]1C(C)C,-55.6,-5.13%,-3.04,-1.6,inactive,inactive,inactive,inactive,inactive,,,
CNCCC(c1cccs1)c1ccc(O)c2ccccc12 (centres undefined),-4.76,2.71%,-7.38,-1.78,inactive,inactive,inactive,inactive,,,,
CN(C)CCCn1cc(C2=C(c3c[nH]c4ccccc34)C(=O)NC2=O)c2ccccc21,-45.6,,-41.3,-44.4,inactive,inactive,inactive,,inactive,0.423 µM (active),27.1 µM (active),
CC(F)(F)CN1CCOc2c(nn(-c3ccccc3Cl)c2-c2ccc(Cl)cc2)C1=O,-4.22,0.516%,-32.3,-3.99,inactive,inactive,inactive,,inactive,inactive,,
C=C1C(=O)O[C@@H]2/C=C(\CO)CC/C=C(/C=O)C[C@H](O)[C@@H]12,-86.9,-3.06%,4.28,0.589,inactive,inactive,,inactive,inactive,11.9 µM (active),,
C=C1C(=O)OC[C@@H]1C/C=C(\C)CC1CC(C)C(=O)O1 (some centres undefined),-80,-0.246%,0.776,0.671,inactive,inactive,,inactive,,8.44 µM (active),,
NCC(CNc1nc(Nc2cccc(NC(=O)N3CCCC3)c2)ncc1I)C(=O)c1cccs1 (centres undefined),-3.81,0%,-36.6,-13.7,inactive,inactive,,inactive,inactive,inactive,,
COc1ccc(N(C(=O)Nc2c(C)cccc2C)c2cc(Nc3ccc(N4CCN(C)CC4)cc3)ncn2)c(OC)c1,-5.96,0%,-36.9,-7.92,inactive,inactive,inactive,inactive,inactive,,,
O=C(NCC1(c2nc(-c3ccccc3)cs2)CCOCC1)c1cccc(-c2noc(C(F)(F)F)n2)c1,,,,,inactive,inactive,inactive,inactive,inactive,inactive,,inactive
Cc1onc(-c2ccccc2)c1C(=O)N1CCN(c2ccc([N+](=O)[O-])cc2Cl)CC1,,,,,inactive,inactive,inactive,inactive,inactive,,,inactive
COc1cccc(N2CCN(C3=Nc4c(F)cccc4[C@H](CC(=O)O)N3c3cc(C(F)(F)F)ccc3OC)CC2)c1,,,,,inactive,inactive,inactive,inactive,inactive,inactive,,inactive
CCC[C@@]1(CCc2ccccc2)CC(O)=C([C@H](CC)c2cccc(NS(=O)(=O)c3ccc(C(F)(F)F)cn3)c2)C(=O)O1,,,,,inactive,inactive and 6.31 µM (active),inactive,inactive,,inactive,,inactive
